ATXN viability: cell viability loss in ATXN counter-screen; S2 cells (HEK-293 line with an ATXN2-luciferase reporter) viability, CellTiter-Fluor protease fluorescence, 24 h; Potency, µM (highest dose often 56.7 µM), hits mostly cytotoxic; 0.49% of 400,000 active; AID 651635; note: nearly all actives have a fitted effect of over 40% in size
HT1080 IDH1KD tx: HT-1080 IDH1 knockdown cell toxicity (counter line) | HT-1080 IDH1 knockdown viability, ATP luminescence, 48 h | Potency, µM (top dose mostly 46.1 µM), without a hit: at the highest dose activity, negative = toxicity, hits mostly cytotoxic | 2% of 360,000 active | AID 686971;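 note: 0% = DMSO wells and -100% = cell-free medium wells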
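Luminescent ATP read-out (CellTiter-Glo, 10 min at room temperature) after 48 h compound exposure at 37 °C gave viability of IDH1-knockdown HT-1080 cells. Activity was normalised to DMSO and cell-free wells, then fitted as concentration-response curves.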
ATXN2 expr inh: ATXN2 expression inhibition; Potency, µM (highest dose often 57 µM), inactives show at the top dose activity change, negative = inhibition, hits mostly inhibitors; AID 1745845; HEK-293 ATXN2-luciferase reporter, luminescence, 24 h; 0.72% of 360,000 active; note: % is set by controls: 0 for no effect and ±100 for the full control effect; nearly all actives have a fitted effect of over 55% in size
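qHTS (up to 57 uM final) was run with 24 h compound exposure of reporter cells at 37 °C. Each well was multiplexed: SteadyGlo luminescence measured ATXN2-luciferase expression after a fluorogenic Gly-Phe-AFC viability readout (25 uM final).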
KB-3-1 tox: kills parental KB-3-1 adenocarcinoma cells | KB-3-1 viability, CellTiter-Glo ATP luminescence, 72 h | Potency, µM (titrated, usually from 46.1 µM), actives largely listed as cytotoxic | 1.4% of 400,000 active; note: % is set by controls: 0 for no effect and ±100 for the full control effect; nearly all actives have a fitted effect of over 60% in size
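Multi-concentration cytotoxicity screen in KB-3-1 cells grown in DMEM lacking phenol red with 10% FBS. After 72 h at 37 °C with compound, ATP-dependent luminescence was recorded.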
KB-V1 MDR tox: KB-V1 MDR subline cytotoxicity | Potency, µM (doses to about 46.1 µM), most hits filed as cytotoxic | KB-V1 MDR cells viability, CellTiter-Glo, 72 h | AID 1347076 | 3.4% of 400,000 active; note: % is set by controls: 0 for no effect and ±100 for the full control effect; nearly all actives have a fitted effect of over 60% in size
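Compound-treated KB-V1 multidrug-resistant cells, 72 h, 37 degrees C; viability by CellTiter-Glo. Fitted qHTS curves give the values.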
HT1080-NT tox: kills 2HG-producing HT-1080-NT fibrosarcoma cells. HT-1080-NT fibrosarcoma viability, CellTiter-Glo ATP luminescence, 48 h. Potency, µM (doses to about 46.1 µM), inactives show at the top dose activity, negative = less viability, usual class: cytotoxic. 1.6% of 360,000 active;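 note: NT is the 2HG producing partner of a matched IDH1 knockdown line; 0% = DMSO-treated cells and -100% = media-only wells without cells; nearly all actives have a fitted effect of over 55% in size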
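HT-1080-NT; 750 cells/well; 5% FBS RPMI; 48 h compound, 37 degrees C; CellTiter-Glo luminescence; curve fitting and curve-class assignment.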
Starred values were filed as active, the others as inactive; i = inactive; ? = inconclusive; . = no result given. Sampled rows, rich in hits. Any-hit rate of the full collection: about 6.2%. Calls come from the whole dose curve; as a rule, active = well fitted curve in the direction sought with a large enough effect; inconclusive = small, poorly fitted or top-dose-only effect, or another doubt; inactive = no such curve, though single readings can be large; an effect the other way counts as inactive or inconclusive. Potency is the fitted concentration of half-maximal effect.

SMILES | ATXN viability | HT1080 IDH1KD tx | ATXN2 expr inh | KB-3-1 tox | KB-V1 MDR tox | HT1080-NT tox
COc1ccccc1-c1nn2c(=O)cc(CN3CCN(C(=O)Nc4ccc(C)cc4Cl)CC3)nc2s1 | ? | . | -10.4% | ? | ? | .
N#CC(C#N)=NNc1ccc([N+](=O)[O-])cc1 | 14.1µM* | 16.4µM* | 0.0% | i | i | 20.6µM*
Clc1ccc(CO[C@@H](Cn2ccnc2)c2ccc(Cl)cc2Cl)cc1 | i | . | . | . | . | .
CCOC(=O)[C@]12Cc3cc(C)ccc3[C@H]1N(C(C)C)C(=O)c1ccccc12 | . | 25.9µM* | ? | 4.11µM* | i | 11.6µM*
CN(C)c1ccc(/C=C/C=C/c2sc3ccccc3[n+]2C)cc1 | ? | ? | ? | 10.3µM* | i | 20.6µM*
O=C1NCN(c2ccccc2)C12CCN(C(CCc1ccccc1)c1nnnn1C1CCCCC1)CC2 (stereo not given) | ? | 25.9µM* | ? | ? | ? | ?
Cn1nc(-c2ccc(C(=O)Nc3ccc(OC(F)(F)F)cc3)cc2)c2ccccc2c1=O | ? | . | -32.9% | ? | i | .
CCc1nc2ccc(Br)cc2c(=O)n1-c1ccccc1C(F)(F)F | i | -0.4% | -9.1% | i | i | 2.3%
CCC(=NCCN1CCCCC1)c1c(O)n(C)c(=O)n(C)c1=O | i | 2.8% | -2.5% | i | i | 7.3%
COc1cc(/C=C/C(=O)c2c(O)n(CCc3ccccc3)c(=O)[nH]c2=O)ccc1O | ? | 11.6µM* | -0.7% | i | i | ?
CCCCC[C@@H]1CCCCC[C@@H](O)C[C@@H](O)[C@@H](O)/C=C/C(=O)O1 | i | 5.2% | -2.9% | i | i | -0.4%
O=C(N/N=C/c1c(O)n(CCc2ccccc2)c(=O)[nH]c1=O)c1ccccc1O | i | -7.2% | . | i | ? | 13.0%
O=C(Nc1ccccc1C(F)(F)F)c1cccn(Cc2ccccc2)c1=O | i | . | 11.2% | i | i | .
Cc1ccc(S(=O)(=O)N(C)C[C@H]2Oc3cc(Br)ccc3S(=O)(=O)N([C@H](C)CO)C[C@H]2C)cc1 | ? | -4.8% | ? | ? | ? | -19.7%
Cc1ccccc1-n1nc(C)c2c1NC(=O)CSC2c1ccccc1C(F)(F)F (stereo not given) | ? | . | ? | ? | i | .
Nc1c(C(=O)Nc2ccc(Cl)cc2)sc2nc3c(cc12)N1CCC3CC1 | . | . | -6.1% | i | 7.31µM* | .
c1ccc2c(c1)[IH]c1ccccc1-2 | ? | 0.461µM* | 7.94µM* | ? | ? | 0.461µM*
Cc1ccc(-c2c(C)n3c4c(=O)n(C)c(=O)n(C)c4nc3n2CCO)cc1 | ? | . | -14.6% | 2.06µM* | i | .
CCOC(=O)C1=C(N)Oc2cc(C)oc(=O)c2C12C(=O)N1c3c(cccc32)C(C)CC1(C)C (stereo not given) | i | -3.7% | 0.0% | i | i | 3.9%
CC[C@@]1(O)C(=O)OCc2c1cc1n(c2=O)Cc2cc3ccccc3nc2-1 | . | . | 0.0193µM* | ? | i | .
O=C1NC(=S)NC(=O)C1=Cc1cccn1-c1ccc(O)cc1 | 18.9µM* | 23.1µM* | 23.8µM* | ? | i | ?
CC(Cc1ccccc1)N(C)Cc1ccco1 (stereo not given) | i | . | -0.4% | . | . | .
Cc1ccc(-n2nc(C)c3c2NC(=O)CSC3c2ccc(O)cc2)cc1Cl (stereo not given) | ? | . | 0.0% | 23.1µM* | i | .
O=C1CN=C(c2cccs2)c2c(sc3c2CCCC3)N1 | i | 10µM* | ? | ? | ? | 11.2µM*
